# Hits are enriched below; roughly 3.1% of the tested compounds scored in any of these assays.
# rTrxR1 inhibitor: blocks rat thioredoxin reductase 1. Potency, µM (series often up to 114 µM), hits mostly inhibitors. AID 588453. recombinant rTrxR1, NADPH fluorescence consumption, selenite substrate. 390,000 tested, 1% active; also: nearly all actives have a fitted effect of over 65% in size
# Target sequence (O89049 whole entry, looked up): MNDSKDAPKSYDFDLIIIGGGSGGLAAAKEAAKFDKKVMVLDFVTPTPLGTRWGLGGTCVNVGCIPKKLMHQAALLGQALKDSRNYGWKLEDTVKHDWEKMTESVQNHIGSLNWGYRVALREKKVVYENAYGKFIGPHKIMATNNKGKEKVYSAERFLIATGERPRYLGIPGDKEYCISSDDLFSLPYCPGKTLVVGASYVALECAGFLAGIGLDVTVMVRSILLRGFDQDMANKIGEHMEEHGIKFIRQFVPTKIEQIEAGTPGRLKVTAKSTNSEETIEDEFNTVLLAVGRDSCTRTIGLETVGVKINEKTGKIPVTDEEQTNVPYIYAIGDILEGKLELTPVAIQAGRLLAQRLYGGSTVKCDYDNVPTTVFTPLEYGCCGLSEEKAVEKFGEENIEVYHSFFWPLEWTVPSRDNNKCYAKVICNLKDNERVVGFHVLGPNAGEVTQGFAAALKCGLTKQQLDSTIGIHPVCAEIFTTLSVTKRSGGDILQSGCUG
#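 Rat TrxR1 (90 nM in the dispensed reagent) was pre-reduced with 400 uM NADPH for 5 min at room temperature, then incubated with compound for 15 min. After 400 uM selenite was added, NADPH fluorescence (Ex 340/Em 450 nm) was followed for 8 min.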
# mIDH1 inhibitor: human IDH1 R132H inhibition; 390,000 tested, 0.093% active; O75874; Potency, µM (series often up to 76.6 µM), hits mostly inhibitors; IDH1-R132H enzyme, NADPH consumption, diaphorase/resazurin fluorescence; also: nearly all actives have a fitted effect of over 65% in size
#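 IDH1-R132H (0.5 ug/mL dispensed) in pH 7.5 Tris buffer was preincubated 30 min with compound, then given a substrate mix of 0.016 mM NADPH and 2 mM alpha-KG for 80 min at room temperature; remaining NADPH was read by diaphorase/resazurin fluorescence.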
# TrxR1 substrate: is turned over as a substrate by rat TrxR1 | O89049 | purified TrxR1 substrate turnover, NADPH consumption readout | Potency, µM (titrated, usually from 114 µM) | 390,000 tested, 0.01% active | AID 588456; also: nearly all actives have a fitted effect of over 50% in size
#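 Rat TrxR1, dispensed at 90 nM, was prereduced with 400 uM NADPH (final) for 5 min at ~22 deg C, then incubated with compound 15 min before 400 uM selenite. A first-read NADPH fluorescence drop versus no-compound background flagged substrates.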
# Nrf2 inh: Nrf2 pathway inhibition. A549 ARE-Fluc reporter, luciferase luminescence, 18-24 h. Potency, µM (highest dose often 46 µM), actives largely listed as inhibitors. 360,000 tested, 2.1% active. AID 504444; also: nearly all actives have a fitted effect of over 60% in size
#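 Reporter: ARE-Fluc in A549. Exposure: 18-24 h, 37 °C, 5% CO2, 5% FBS OPTI-MEM. Readouts: fluorescent cytotoxicity (CellTiter-Fluor), then luminescent Nrf2 signal after BugLite.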
# A549 viability: counter-screen for Nrf2 inhibitors: cytotoxicity in A549 cells | A549 ARE-Fluc cells, CellTiter-Fluor viability, 18-24 h | Potency, µM (highest dose often 46 µM), usual class: inhibitors | 390,000 tested, 0.16% active | AID 504648
#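 Cytotoxicity counterscreen: CellTiter-Fluor fluorescence was measured in A549 ARE_Fluc cells after 18-24 h of compound exposure in a concentration series. The subsequent BugLite luminescent read reports ARE-luciferase activity.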
# Mito fusion yeast: mitochondrial division inhibition or fusion activation. S. cerevisiae fusion-defective mutant growth rescue, CellTiterGlo 48 h. Potency, µM (series often up to 46.1 µM), hits mostly activators. 320,000 tested, 0.23% active; also: nearly all actives have a fitted effect of over 45% in size
#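 Yeast fusion mutant, YPEG (non-fermentable carbon), compound, 48 h at 37C non-permissive; CellTiterGlo added, 10 min RT, luminescence read. Rescued growth = division inhibition.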
# Hits are given with their value; . = inactive; ? = inconclusive; / = not tested or not shown; [ ] = another dose, or the depositor's remark. Calls follow the shape of the dose curve; as a rule, active = well fitted curve in the direction sought with a large enough effect; inconclusive = small, poorly fitted or top-dose-only effect, or another doubt; inactive = no such curve, though single readings can be large; an effect the other way counts as inactive or inconclusive.
SMILES,rTrxR1 inhibitor,mIDH1 inhibitor,TrxR1 substrate,Nrf2 inh,A549 viability,Mito fusion yeast
CCCCOc1ccc(C(=O)CCN2CCOCC2)cc1,3.5µM,.,.,.,.,.
Clc1nc(CN2CCCCC2)nc2sc3c(c12)CCCC3,4µM,.,.,.,.,.
Cc1ccccc1NC(=O)c1nc(S(=O)(=O)Cc2ccccc2F)ncc1Cl,3.5µM,/,.,/,/,/
CCOc1ccc(S(=O)(=O)N2CCCCC2)c2ccccc12,.,.,.,?,.,.
Cn1nnnc1Sc1ncnc2scc(-c3ccccc3Br)c12,.,/,.,20.6µM,.,.
O=C1CC(N2CCC(Cc3ccccc3)CC2)C(=O)N1CCc1ccccc1 (stereo not drawn),31.6µM,.,.,?,.,.
CCOC(=O)CSC1=C(C#N)C(c2ccc(C)s2)CC(=O)N1 (stereo not drawn),.,.,.,21µM,?,.
Cc1oc2ccc(O)cc2c1C(=O)c1ccc([N+](=O)[O-])cc1,.,.,.,?,.,.
Cc1c(C(=O)O)cccc1-c1ccc(/C=C2/NC(=O)N(c3ccccc3)C2=O)o1,.,.,.,.,?,.
c1ccc(Nc2nc(NCC3CCCO3)c3ccccc3n2)cc1 (stereo not drawn),.,.,.,18µM,.,.
CCOc1cc(C(=O)Nc2ccc(-c3cn4cccnc4n3)cc2)cc(OCC)c1OCC,.,.,.,?,.,/
Cc1ccc(S(=O)(=O)N2CCN(c3nc(-c4ncco4)nc4ccccc34)CC2)cc1,.,/,.,?,.,/
Cc1ccc(CN(C)C(=O)c2cccc(S(=O)(=O)N3CCCC3)c2)o1,40µM,.,.,.,.,/
CCN(CCCNC(=O)c1nn(-c2ccc(C)cc2)c(=O)c2c1c1ccccc1n2C)c1ccccc1,.,/,.,.,.,/
Nc1ncnc2c1ncn2[C@@H]1O[C@H](C(=O)NC2CC2)[C@H](O)[C@H]1O,.,/,/,/,/,/
COc1ccc(-c2nc(C(N)=O)c3[nH]c(=O)n(-c4cccc(Cl)c4)c3n2)cc1OC,.,.,.,26µM,?,.
O=C(COc1ccc(Cl)cc1Cl)N/N=C/CCc1ccccc1,.,.,.,.,.,.
CCN1C(C(=O)c2ccccc2)=C(OC(=O)COc2ccccc2)c2ccccc2S1(=O)=O,28µM,.,.,?,15µM,/
Oc1cc2cc(-c3csc(-c4ccc(F)cc4)n3)cc3c2n1CCC3,.,/,.,/,/,/
COc1cccc(NC(=O)C(Cc2ccccc2)N2Cc3ccccc3C2=O)c1 (stereo not drawn),.,.,.,.,.,/
O=C(CSc1nnc(COc2ccccc2)n1Cc1ccco1)NCc1ccco1,11µM,.,.,.,.,.
CCOc1ccc(C2CC(c3c(O)n(C4CCCCC4)c(=O)[nH]c3=O)=Nc3ccccc3S2)cc1 (stereo not drawn),.,/,.,?,.,/
O=C(COC(=O)c1ccc(-c2ccc([N+](=O)[O-])cc2)o1)NC(=O)NC1CCCCC1,.,.,.,.,.,.
Cc1ccc(CNC(=O)C2CCN(S(=O)(=O)c3cccs3)CC2)o1,8.9µM,.,.,.,.,.
CCCCOc1ncnc2c1[nH]c1ccc(OCC)cc12,.,.,.,.,.,.
CCCCN(C)CCNC(=O)CCNC(=O)Cn1ccc2ccccc2c1=O,.,.,.,.,.,18µM
Cc1cc(=O)[nH]c(N/N=C/c2ccccn2)n1,.,.,.,.,.,.
Cn1c(=O)c(C(=O)COC(=O)c2cc(-c3ccco3)nc3ccccc23)c(N)n(Cc2ccccc2)c1=O,/,/,/,/,/,.
O=C(c1ccc(Cl)c(Cl)c1)N1CCC(=O)N(C(COCc2cccc(Cl)c2)Cc2ccccc2)CC1 (stereo not drawn),.,.,.,?,?,35µM
